The values below come from PubChem BioAssay AID1845227 (National Center for Advancing Translational Sciences (NCATS), 2023).

Inconclusive results are not listed. A call without a number means that no potency is given here. Active and inactive are the calls of the source. Calls follow the shape of the dose curve; as a rule, active = well fitted inhibition curve with a large enough effect; inconclusive = small, poorly fitted or top-dose-only effect; inactive = no such curve, though single readings can be large or run the other way.
Potency is read from the fitted curve at half-maximal effect.

The target in the test is Luciferin 4-monooxygenase (Photinus pyralis) (UniProt P08659). Briefly: Confirmatory firefly luciferase (FLuc) qHTS assay for identification of artifact compounds. The settings on record: purified FLuc enzyme, luminescence, 5 min; series mostly up to 38.9 µM. The gist of the method: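 Compounds were preincubated 15 min at room temperature with 10 uM D-luciferin and 10 uM ATP in Tris acetate pH 7.6. 10 nM Photinus pyralis luciferase was then added, and luminescence was read after 5 min.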
In general terms: qHTS replaces the single test concentration by a dilution series.
Consider `O=C(Nc1ccccc1-c1nc2ccccc2s1)c1cc(Cl)cc(Cl)c1`, for which the Potency entry is “inactive”.
As for `O=C(C1CCC(CNS(=O)(=O)c2cccc3cccnc23)CC1)N1CCCCC1` (stereo not given), the entry is “inactive”.
The entry for `CC(=O)c1ccc(NS(=O)(=O)c2ccc(-c3cc(C)no3)s2)cc1` is “inactive”; for `COc1cccc(NC(=O)CSc2nc3cc(OC)c(OC)cc3c3nc(-c4ccccc4)nn23)c1` it is “inactive”.
The entry for `Cc1cc(C)n2ncc(C(=O)Nc3ccc(-c4cn[nH]c4)cc3)c2n1` is “inactive”; for `Cc1ccc(NC(=O)c2sc3ncn(Cc4cccc(F)c4)c(=O)c3c2C)c(Br)c1` it is “inactive”.
As to `C[C@@H]1O[C@H](O[C@@H]2C(O)[C@H](O)[C@@H](CO)O[C@H]2Oc2cc(O)c3c(=O)cc(-c4ccc(O)cc4)oc3c2)[C@H](O)[C@H](O)[C@H]1O` (stereo not given in full), the Potency entry is “inactive”.
As for `CCCNC(=O)c1ccccc1NC(=O)c1nsc2ccccc12`, the entry is “inactive”; as for `CN(C)[C@@H]1C(=O)C(C(=O)NCN2CCCC2)C(=O)[C@@]2(O)C(=O)C3C(=O)c4c(O)cccc4[C@@](C)(O)[C@H]3C[C@@H]12` (stereo not given in full), “inactive”.
The entry for `Cc1c(CCNC(=O)Cc2ccc(F)cc2)sc2nc(-c3ccc(F)cc3)nn12` is “inactive”; for `CC1CCCCN1S(=O)(=O)c1cc2c3c(c1)CC(=O)N3CCC2` (stereo not given) it is “inactive”; for `Cc1cccc(-c2noc(-c3cc(C(C)C)[nH]n3)n2)c1` it is 6.12 µM (active).
The entry for `O=C(COc1ccccc1C(=O)Nc1ccccc1)Nc1cccc([N+](=O)[O-])c1` is “inactive”; for `COc1ccc(-c2nnc3n2N=C(c2cc(OC)ccc2OC)CS3)c(OC)c1` it is “inactive”; for `CCCCN(CCCNC(=O)c1cc(Nc2ccc(OC)c(OC)c2)nc2ccccc12)Cc1ccccc1` it is “inactive”.
